Reference: the supplement of paper PMC12645437, “Orthogonal IMiD-Degron Pairs Induce Selective Protein Degradation in Cells” (ACS Chemical Biology, 2025)
Whole data set: some 8,300 sequences, median “log2 fold change of degron read counts, EGFP-low vs EGFP+ sorted cells (limma voom), compound-induced degradation” near -1.1, cut for the highest 2% near 3.2. Many of the other results were omitted from the sample, so the highest values are more common in it than they were.

T1: CRBN, Q96SW2
T1 chain: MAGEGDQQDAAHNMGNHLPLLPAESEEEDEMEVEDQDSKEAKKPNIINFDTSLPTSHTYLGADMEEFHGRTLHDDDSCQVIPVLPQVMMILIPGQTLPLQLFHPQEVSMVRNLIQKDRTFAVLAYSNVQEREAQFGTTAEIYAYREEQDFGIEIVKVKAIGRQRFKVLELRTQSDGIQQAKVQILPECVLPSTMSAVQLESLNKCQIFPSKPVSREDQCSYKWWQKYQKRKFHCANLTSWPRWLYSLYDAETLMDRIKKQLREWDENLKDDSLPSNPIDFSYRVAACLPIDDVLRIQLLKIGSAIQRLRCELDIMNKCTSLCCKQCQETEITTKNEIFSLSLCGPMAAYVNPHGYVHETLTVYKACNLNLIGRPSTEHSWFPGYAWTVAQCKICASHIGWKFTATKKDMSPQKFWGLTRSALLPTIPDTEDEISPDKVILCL


Biological target: T1, CRBN, Q96SW2
Assay: log2 fold change of degron read counts, EGFP-low vs EGFP+ sorted cells (limma voom), compound-induced degradation; higher = more compound-induced degradation of the degron-EGFP fusion; degrons are variants of IKZF1/3 zinc finger 2; compound dose not given here
Conditions: Jurkat, 18 h
[1] = compound: compound 19 (5-tert-butyl-thalidomide)
[2] = compound: compound 22 (5-morpholino-thalidomide)
[3] = compound: compound 33 (diphenyl IMiD analogue)
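Further: pooled lentiviral library of zinc finger degron-EGFP fusions in mCherry-positive Jurkat cells, FACS-sorted after compound exposure, with degron abundance counted by next-generation sequencing.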

Sequence | log2 fold change of degron read counts [1] | log2 fold change of degron read counts [2] | log2 fold change of degron read counts [3] | log2 fold change of degron read counts (compound: thalidomide)
FSCDQCGAAFTQKGNLLRHIKL [46F_47S_49D_50Q_52G_53A_54A_55F_67L_, Q9UKT9] | -0.624 | -1.35 | 0.123 | -2.08
FSCDICGAQFTQKGNLLRHIKL [46F_47S_49D_50I_52G_53A_54Q_55F_67L_, Q9UKT9] | 1.74 | 1.52 | 0.198 | 0.0774
LTCPICGFNCTQKGNLLRHIKL [46L_47T_49P_50I_52G_53F_54N_55C_67L_, Q9UKT9] | -0.006 | 2.04 | 2.24 | 2.86
FSCEICGHYFTQKGNLLRHIKL [46F_47S_49E_50I_52G_53H_54Y_55F_67L_, Q9UKT9] | -2.13 | -2.82 | -2.44 | -2.99
FLCEICGHLFTQKGNLLRHIKL [46F_47L_49E_50I_52G_53H_54L_55F_67L_, Q9UKT9] | -3.49 | -2.55 | -2.84 | -2.4
FMCEICGRDFTQKGNLLRHIKL [46F_47M_49E_50I_52G_53R_54D_55F_67L_, Q9UKT9] | -4.1 | -3.78 | -2.1 | -2.87
FFCPVCGANFTQKGNLLRHIKL [46F_47F_49P_50V_52G_53A_54N_55F_67L_, Q9UKT9] | 2.53 | 3.51 | 1.89 | 1.22
FVCDVCGANFTQKGNLLRHIKL [46F_47V_49D_50V_52G_53A_54N_55F_67L_, Q9UKT9] | -1.78 | 0.744 | 0.282 | 0.237
FWCDVCGANFTQKGNLLRHIKL [46F_47W_49D_50V_52G_53A_54N_55F_67L_, Q9UKT9] | 1.91 | 3.89 | 0.9 | -0.759
FYCNVCGANFTQKGNLLRHIKL [46F_47Y_49N_50V_52G_53A_54N_55F_67L_, Q9UKT9] | 0.97 | 2.35 | 0.921 | -0.663
FRCPVCGANFTQKGNLLRHIKL [46F_47R_49P_50V_52G_53A_54N_55F_67L_, Q9UKT9] | -0.729 | -0.0361 | 1.6 | 1.18
FWCNVCGANFTQKGNLLRHIKL [46F_47W_49N_50V_52G_53A_54N_55F_67L_, Q9UKT9] | 1.2 | 3.53 | 1.36 | -0.0957
FICPVCGANFTQKGNLLRHIKL [46F_47I_49P_50V_52G_53A_54N_55F_67L_, Q9UKT9] | -1.07 | 2.83 | 1.95 | 2.35
FECDVCGANFTQKGNLLRHIKL [46F_47E_49D_50V_52G_53A_54N_55F_67L_, Q9UKT9] | -1.89 | -2.52 | 0.03 | -0.264
FECNVCGANFTQKGNLLRHIKL [46F_47E_49N_50V_52G_53A_54N_55F_67L_, Q9UKT9] | -2.58 | -1.81 | 0.845 | 0.642
FSCEICGHWFTQKGNLLRHIKL [46F_47S_49E_50I_52G_53H_54W_55F_67L_, Q9UKT9] | -2.92 | -3.14 | -2.71 | -2.77
FRCNICGAMFTQKGNLLRHIKL [46F_47R_49N_50I_52G_53A_54M_55F_67L_, Q9UKT9] | -1.41 | -1.24 | -0.539 | -0.171
FKCPICGHGFTQKGNLLRHIKL [46F_47K_49P_50I_52G_53H_54G_55F_67L_, Q9UKT9] | -2.34 | -2.29 | -2.14 | -1.69
